Where “and” joins values, the source holds several entries; their conditions need not be identical. Equal values may be shown once. Where a name gives a salt, the structure may show the parent alone.
Assays:
Assay in all cases: cell viability relative to vehicle control; higher = less cytotoxic
Settings in all cases: 10 µM
[1] = test system: K562
Method in brief: (§1)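 Each screen used CRISPR-edited mutant and wild-type clones from four leukaemia lines. Compounds were acoustically dispensed at a single 10 µM dose, and CellTiter-Glo luminescence was read after 48 h with the supernatant first removed. Viability was analysed in Genedata Screener and given as percent of the on-plate vehicle control.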

[2] = test system: MARIMO
Method in brief: as §1

[3] = test system: MOLM14
Method in brief: as §1

[4] = test system: OCI-AML2
Method in brief: as §1

| SMILES | cell viability ([1]; SRSF2 genotype: SRSF2 P95H/wt) | cell viability ([1]; SRSF2 genotype: SRSF2 wt/wt) [%] | cell viability ([2]; SRSF2 genotype: SRSF2 P95H/wt) [%] | cell viability ([2]; SRSF2 genotype: SRSF2 wt/wt) [%] | cell viability ([3]; SRSF2 genotype: SRSF2 P95H/wt) [%] | cell viability ([3]; SRSF2 genotype: SRSF2 wt/wt) [%] | cell viability ([4]; SRSF2 genotype: P95H/wt) [%] | cell viability ([4]; SRSF2 genotype: wt/wt) [%] |
| --- | --- | --- | --- | --- | --- | --- | --- | --- |
| Cc1cn(-c2cc(NC(=O)c3ccc(C)c(Nc4nccc(-c5cnccn5)n4)c3)cc(C(F)(F)F)c2)cn1 [Radotinib] | 22.3% and 38.7% | 22.1 | 107 | 111 | 104 | 100 | 103 | 104 |
| O=C(Nc1ccc(S(=O)(=O)Nc2ccccc2Cl)c(Cl)c1)c1ccccn1 | 98.1% and 99% | 99.7 | 95.6 | 101 | 97.6 | 98.3 | 103 | 104 |
| COc1cc(-c2ncn(/C=C\C(=O)OC(C)C)n2)cc(C(F)(F)F)c1 | 5.77% and 12.8% | 10.7 | 19.1 | 20.6 | 2.46 | 0.92 | 4.82 | 9.13 |
| COc1ccc(COc2cc3oc(=O)c4cc(C(C)O)ccc4c3cc2OC)cc1 (stereo not drawn) [Palomid 529] | 101% and 111% | 104 | 105 | 103 | 102 | 101 | 106 | 97.2 |
| O=C(O)CCN1C(=O)/C(=C/c2ccc(-c3ccc([N+](=O)[O-])cc3)o2)SC1=S | 104% and 106% | 111 | 100 | 98.5 | 93.3 | 101 | 103 | 109 |
| Cc1nn(C)c2c1C(c1ccc(C(F)(F)F)cc1)C(C#N)=C(N)O2 (stereo not drawn) | 101% and 106% | 111 | 99.5 | 95 | 103 | 102 | 112 | 121 |
| C=C1/C(=C\C=C2/CCC[C@]3(C)[C@@H]([C@H](C)CCCC(C)C)CC[C@@H]23)C[C@@H](O)C[C@@H]1O [Alfacalcidol] | 90.3% and 95.4% | 99.1 | 82.5 | 82.5 | 84.9 | 94.2 | 98.7 | 110 |
| CCC[C@@H]1C[C@@H](C(=O)N[C@@H]([C@H]2O[C@H](SC)[C@H](O)[C@@H](O)[C@H]2O)[C@H](C)Cl)N(C)C1 [Clindamycin] | 96.3% and 99.1% | 103 | 104 | 106 | 95.3 | 99.8 | 113 | 98.9 |
| Cc1ccc(NCCCc2ccccc2)c(N)c1 | 74.3% and 88.2% | 83.1 | 48.2 | 72.4 | 69 | 72.5 | 60.8 | 63.5 |
| C=C1CC[C@H]2C(=C)CC[C@H]3C(=C)C(=O)O[C@@H]3[C@@H]12 [Dehydrocostus Lactone] | 25.2% and 23.9% | 30.8 | 13.7 | 16.1 | 8.31 | 11.1 | 3.84 | 6.64 |
| O=S(=O)(Cl)c1ccc(-c2ccccc2)cc1 [Biphenyl-4-sulfonyl chloride] | 109% and 104% | 107 | 99 | 100 | 108 | 105 | 105 | 113 |
| COc1cc(C[C@@H](CO[C@@H]2O[C@H](CO)[C@@H](O)[C@H](O)[C@H]2O)[C@H](CO[C@@H]2O[C@H](CO)[C@@H](O)[C@H](O)[C@H]2O)Cc2ccc(O)c(OC)c2)ccc1O [Secoisolariciresinol diglucoside] | 96.7% and 93.6% | 98.9 | 90 | 101 | 101 | 98.5 | 96.8 | 104 |
| CCOC(=O)C1=C[C@@H](OC(CC)CC)[C@H](NC(C)=O)[C@@H](N)C1 [Oseltamivir Phosphate] | 103% and 105% | 104 | 102 | 106 | 110 | 109 | 110 | 104 |
| COc1ccc(C2CC(=O)c3c(O)cc(OC4OC(COC5OC(C)C(O)C(O)C5O)C(O)C(O)C4O)cc3O2)cc1OC (stereo not drawn) [Methyl-Hesperidin] | 96.9% and 106% | 97.8 | 107 | 114 | 108 | 107 | 107 | 104 |
| Cc1cc(O)c(C(=O)N[C@@H](C(=O)N[C@@H]2C(=O)N3C(C(=O)O)=C(CSc4nnnn4C)CS[C@H]23)c2ccc(O)cc2)cn1 [Cefpiramide sodium] | 111% and 107% | 104 | 109 | 115 | 107 | 110 | 99.7 | 99.8 |
| O=C(O)c1cc(O)ccc1O [Gentisic acid] | 100% and 104% | 99.6 | 101 | 105 | 101 | 102 | 102 | 111 |
| CO/N=C(\C(=O)N[C@@H]1C(=O)N2C(C(=O)[O-])=C(C[n+]3cccc4c3CCCC4)CS[C@H]12)c1csc(N)n1 [Cefquinome sulfate] | 103% and 99.9% | 91 | 87.5 | 100 | 86.3 | 95.5 | 93.9 | 91.6 |
| CC(C)=CCC[C@](C)(O[C@@H]1O[C@H](CO)[C@@H](O)[C@H](O)[C@H]1O)[C@H]1CC[C@]2(C)[C@@H]1[C@H](O)C[C@@H]1[C@@]3(C)CC[C@H](O)C(C)(C)[C@@H]3[C@@H](O[C@@H]3O[C@H](CO)[C@@H](O)[C@H](O)[C@H]3O)C[C@]12C [Ginsenoside Rg1] | 95.2% and 91.8% | 101 | 96.7 | 94.4 | 97.5 | 98.4 | 99.5 | 104 |

| SMILES | cell viability ([1]; SRSF2 genotype: SRSF2 P95H/wt) | cell viability ([1]; SRSF2 genotype: SRSF2 wt/wt) [%] | cell viability ([2]; SRSF2 genotype: SRSF2 P95H/wt) [%] | cell viability ([2]; SRSF2 genotype: SRSF2 wt/wt) [%] | cell viability ([3]; SRSF2 genotype: SRSF2 P95H/wt) [%] | cell viability ([3]; SRSF2 genotype: SRSF2 wt/wt) [%] | cell viability ([4]; SRSF2 genotype: P95H/wt) [%] | cell viability ([4]; SRSF2 genotype: wt/wt) [%] |
| --- | --- | --- | --- | --- | --- | --- | --- | --- |
| O=C1C(=Cc2ccncc2)CCCC1=Cc1ccncc1 | 7.78% and 5.31% | 20.5 | 1.92 | 0.58 | 2.47 | 0.31 | 0.15 | 0.12 |
| CCC(=O)O[C@]1(C(=O)SCF)[C@H](C)C[C@H]2[C@@H]3C[C@H](F)C4=CC(=O)C=C[C@]4(C)[C@@]3(F)[C@@H](O)C[C@@]21C [Fluticasone propionate (Flonase, Veramyst)] | 92.7% and 86.5% | 88 | 87.8 | 99 | 85.3 | 83.2 | 86.7 | 108 |
| O=C(Oc1cc(S(=O)(=O)c2ccccc2)ccc1[N+](=O)[O-])c1ccc(Cl)cc1 | 104% and 109% | 106 | 106 | 103 | 104 | 107 | 114 | 115 |
| C=CC(=O)Nc1cc2c(Nc3ccc(F)c(Cl)c3)ncnc2cc1OCCCN1CCOCC1 [CI-1033 (Canertinib)] | 66.7% and 78.1% | 61.7 | 52 | 61.5 | 12.8 | 15.9 | 27.6 | 31.4 |
| O=C(Nc1ccc(O)cc1)c1ccccc1O [Osalmid] | 98.1% and 108% | 98.3 | 93 | 95.8 | 107 | 109 | 99 | 87.3 |
| Clc1ccc(COC(Cn2ccnc2)c2ccc(Cl)cc2Cl)c(Cl)c1 (stereo not drawn) [Miconazole nitrate] | 68.8% and 61.8% | 67.2 | 70 | 76.1 | 57.4 | 64.3 | 66.2 | 63.4 |
| CO/N=C(\C(=O)N[C@@H]1C(=O)N2C(C(=O)[O-])=C(C[n+]3ccn4ncccc43)CS[C@H]12)c1nsc(N)n1 [Cefozopran hydrochloride] | 108% and 99.3% | 101 | 100 | 114 | 99.4 | 106 | 95.2 | 95.9 |
| C#CC1(O)CC[C@H]2[C@@H]3CCC4=CC(=O)CC[C@@H]4[C@H]3CC[C@@]21CC (stereo partly drawn) [Norgestrel] | 100% | 97.1 | 95.6 | 103 | 98.2 | 108 | 122 | 114 |
| CC(C)(OCc1nn(Cc2ccccc2)c2ccccc12)C(=O)O [Bindarit] | 102% and 106% | 112 | 108 | 103 | 101 | 106 | 118 | 107 |
| Cc1ccc(Nc2nccc(N(C)c3ccc4c(C)n(C)nc4c3)n2)cc1S(N)(=O)=O [Pazopanib HCl] | 49.1% and 57.7% | 51 | 54.5 | 46.3 | 36.4 | 39.8 | 28.3 | 33.9 |
| CCNC(=O)c1[nH]nc(-c2cc(Cl)c(O)cc2O)c1-c1ccc(OC)cc1 | 19.1% and 31.3% | 23.6 | 33.6 | 28.2 | 2.11 | 1.17 | 12.6 | 19.3 |
| O=C(O)Cc1ccc2c(c1)C(=O)c1ccccc1CO2 [Isoxepac] | 104% | 105 | 106 | 105 | 100 | 105 | 105 | 105 |
| C=C[C@]1(C)C[C@@H](OC(=O)CS[C@@H]2C[C@H]3CC[C@@H](C2)N3C)[C@]2(C)[C@H](C)CC[C@]3(CCC(=O)[C@H]32)[C@@H](C)[C@@H]1O [Retapamulin] | 81.2% and 79.9% | 84 | 85.6 | 84.6 | 87.6 | 84.5 | 75.8 | 84 |
| COc1cc(C(=O)N2CCC(N3CCN(C)CC3)CC2)ccc1Nc1ncc2c(n1)N(C)c1ccccc1C(=O)N2C | 49.8% and 57.1% | 61.2 | 26.9 | 31.8 | 16.3 | 20.6 | 10.9 | 21.2 |
| O=c1cc(-c2cccc3c2Sc2ccccc2S3)oc(N2CCOCC2)c1 | 98.7% and 93.1% | 91.2 | 105 | 103 | 93.6 | 95.5 | 85.7 | 88.8 |
| CN1C(CCl)Nc2cc(Cl)c(S(N)(=O)=O)cc2S1(=O)=O (stereo not drawn) [Methyclothiazide] | 92.4% and 91.5% | 98.4 | 96.5 | 100 | 90 | 97.4 | 96.3 | 99 |
| C=C1[C@H](OC(=O)/C=C(\C)CC)C[C@@H](C(C)C)[C@@H]2[C@@H]([C@@H](C)OC(C)=O)C(=O)C[C@@H]12 [Tussilagone] | 83% and 91.6% | 89.5 | 57 | 53.2 | 64.5 | 71.3 | 56.6 | 77.6 |
| CO[C@H]1/C=C/O[C@@]2(C)Oc3c(C)c(O)c4c(O)c(c(/C=N/N5CCN(C)CC5)c(O)c4c3C2=O)NC(=O)/C(C)=C\C=C\[C@H](C)[C@H](O)[C@@H](C)[C@@H](O)[C@@H](C)[C@H](OC(C)=O)[C@@H]1C [Rifampin] | 106% and 97.3% | 93.9 | 99.9 | 116 | 83.1 | 95.7 | 96.4 | 105 |

Reference: the supplement of paper PMC10981050
